# The list is not random: actives were taken first. Their share in the collection is about 7.2%.
# ALR H2O2 inh = blocks human ALR sulfhydryl oxidase activity | purified ALR, DTT oxidation, H2O2 HRP-luminol luminescence | P55789 | inhibition, % (concentration not given with the values) | hit rate 3.8% among 290,000 | AID 485317;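 active means mean replicate inhibition above about 79%, with every replicate also reaching it, limit read from the data; inconclusive means only one of the two criteria met; inactive means mean below limit and not every replicate reaching it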
# Mot1-301 SUMO = blocks SUMOylation pathway, rescuing yeast Mot1-301 growth; S. cerevisiae Mot1-301 growth rescue, ATP luminescence, 38.5C; percent above DMSO median, 100 means doubled; growth rescue, % at 18.8 µM; hit rate 1% among 320,000; AID 2716;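 active means every valid replicate shows activation above 250% relative to neutral control wells; inactive means the rest, any valid replicate at or below 250%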;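 further: OY570 slx delta 5 strain wells were the positive control but not used for scaling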
# AHR activator = activates the human aryl hydrocarbon receptor; P35869; AHR-responsive luciferase reporter cells, luminescence; activation, % at 5 µM; hit rate 2.5% among 320,000; in the data active means activation above about 47%;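 further: 0% = vehicle wells and 100% = reference agonist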
# Target sequence (P35869 whole entry, looked up): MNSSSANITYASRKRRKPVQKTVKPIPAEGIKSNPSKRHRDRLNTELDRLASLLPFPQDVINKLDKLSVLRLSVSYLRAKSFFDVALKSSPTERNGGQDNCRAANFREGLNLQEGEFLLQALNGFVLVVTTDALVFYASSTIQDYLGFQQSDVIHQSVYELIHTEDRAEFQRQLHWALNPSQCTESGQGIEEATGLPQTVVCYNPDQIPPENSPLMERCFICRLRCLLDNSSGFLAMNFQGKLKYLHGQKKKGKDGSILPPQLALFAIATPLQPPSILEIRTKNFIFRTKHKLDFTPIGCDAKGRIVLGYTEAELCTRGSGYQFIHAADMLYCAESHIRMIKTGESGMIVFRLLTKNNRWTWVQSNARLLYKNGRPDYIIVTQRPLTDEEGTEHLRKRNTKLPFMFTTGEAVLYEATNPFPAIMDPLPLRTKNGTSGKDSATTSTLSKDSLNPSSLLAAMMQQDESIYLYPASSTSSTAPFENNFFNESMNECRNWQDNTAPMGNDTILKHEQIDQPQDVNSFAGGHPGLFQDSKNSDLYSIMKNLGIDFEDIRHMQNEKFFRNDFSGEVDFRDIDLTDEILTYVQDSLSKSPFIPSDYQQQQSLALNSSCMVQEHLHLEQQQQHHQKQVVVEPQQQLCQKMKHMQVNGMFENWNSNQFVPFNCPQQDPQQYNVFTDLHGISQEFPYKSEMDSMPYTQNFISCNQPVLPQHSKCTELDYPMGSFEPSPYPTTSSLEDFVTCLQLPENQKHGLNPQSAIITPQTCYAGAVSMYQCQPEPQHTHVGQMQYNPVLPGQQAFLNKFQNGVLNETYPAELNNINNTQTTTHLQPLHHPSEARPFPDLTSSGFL
# VLA-4 inh = inhibition in a human VLA-4 binding assay; P13612; VLA-4 expressing cells, ligand binding flow cytometry; hit rate 0.2% among 330,000; inhibition, % (about 7 µM as worked out from the volumes in the protocol); in the data active means inhibition above about 50%
# Efflux pump mplx = blocks antifungal efflux pumps in multiplex yeast assay | S. cerevisiae Candida pump triplex, Nile Red efflux | inhibition, % at 10 µM | hit rate 0.44% among 330,000 | AID 485275;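 active means plate passing quality check with inhibition over a set limit, or well fluorescence over plate mean plus 4 SD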;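 further: Nile Red retained in pooled yeast measured as flow cytometry median fluorescence; 0% = buffer negative control and 100% = Enniatin B positive control; higher means more Nile Red kept so more efflux inhibition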
# A1 inh = inhibitors of the anti-apoptotic protein A1, read as caspase activation. MEF A1-2A-BIM cells, Caspase-Glo 3/7 luminescence, 3 h; percent of clofoctol response, vehicle zero. caspase activation, % (test concentration not listed). hit rate 0.066% among 330,000;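 active means over half of replicate activation scores above 10%, or exactly half above 10 with the replicate mean above 10; inconclusive means replicate mean below 10 yet half the replicates above 10; inactive means over half of replicates below 10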
# * hit, by the source's call; ? = inconclusive; . = no result given.
SMILES,ALR H2O2 inh,Mot1-301 SUMO,AHR activator,VLA-4 inh,Efflux pump mplx,A1 inh
Cc1ccc(CNC(=O)CN2C(=O)CSc3ccc(S(=O)(=O)N4CCCCC4)cc32)cc1,.,323,3,2,0,3
Clc1ccc(-c2cnc3ccccc3n2)cc1,-5,5,52*,2,0,-7
COc1ccc(N2CC(NS(=O)(=O)c3cccs3)CC2=O)cc1OC (centres undefined),-5,-13,-3,-2,0,-1
Cc1c(N=C2NN=C(c3c[nH]c4ccccc34)CS2)c(=O)n(-c2ccccc2)n1C,.,409,56*,-40,0,-1
COc1ccc(Cl)cc1NC(=O)CN1C(=O)NC(Cc2c[nH]c3ccccc23)C1=O (centres undefined),-1,-5,8,-1,0,0
CCn1c(C)nc2cc(N)ccc21,98*,-5,-1,-2,0,0
COc1ccc(COC(=O)C2CC(=O)N(Cc3ccccc3)C2)cc1 (centres undefined),.,-7,-1,37,0,2
CCCn1c(=O)c(-c2nc3ccccc3[nH]2)c(O)c2ccccc21,.,.,16,2,0,0
COc1cc(C(=O)O)c2c(c1C)OC(=O)c1c(C)cc(O)c(C=O)c1O2,99*,35,0,22,0,-2
CCOC(=O)/C(C#N)=C/c1cc2ccc(C)cc2nc1Cl,96*,13,16,4,0,-1
Cn1c(NC(=O)Cc2ccc(F)cc2)cc(=O)n(C)c1=O,-2,-21,-3,3,0,0
O=C1OC(Nc2ccc3c(c2)OCO3)c2ccccc21 (centres undefined),99*,-2,4,-2,0,1
CC(C)OCCCn1c(=NC(=O)c2ccncc2)c(C#N)cc2c(=O)n3ccccc3nc21,97*,-12,-9,1,0,0
COc1cc(/C=C/C(=O)C2C(=O)C=C(C)OC2=O)cc(OC)c1O (centres undefined),99*,1,6,-1,0,0
Cc1ccc(NC(=O)CN(C)C(=O)c2ccc(Cl)nc2)cc1,-3,-7,3,2,0,1
Cc1ccc(C(=O)C(C)OC(=O)Cn2[nH]c(=O)c3ccccc3c2=O)cc1C (centres undefined),13,-10,2,-5,-1,0
Cc1[nH]n(-c2cccc([N+](=O)[O-])c2)c(=O)c1-c1ccccc1,89*,-2,7,10,0,1
CCOc1ccc2c(C)nc(NC3=NC(C)(C)C=C(C)N3)nc2c1,-10,2,64*,7,0,1
Cn1cc(C(=O)N/N=C/C2=C(N3CCOCC3)C(=C\c3ccccc3)/CC2)ccc1=O,89*,-5,2,-1,1,0
O=C(NCC1CCCO1)c1cccc(Oc2ccc([N+](=O)[O-])cc2Cl)c1 (centres undefined),-4,-11,5,-2,0,0
CCCN(C(=O)c1ccccc1Cc1ccccc1)C1CCS(=O)(=O)C1 (centres undefined),-2,-12,2,1,0,0
CN(C)c1ccc(Nc2nc(N)c3ccccc3n2)cc1,99*,-67,-5,3,0,-8
Cc1nn(C)c(N)c1-c1ccccc1,1,-8,3,11,0,1
Nc1[nH]n(-c2ccccc2)c(=O)c1N=Nc1ccccc1,-4,14,33,7,0,-3
COc1ccccc1C(=O)N1CCN(S(=O)(=O)Cc2ccccc2)CC1,.,-7,2,-4,0,0
SMILES,ALR H2O2 inh,Mot1-301 SUMO,AHR activator,VLA-4 inh,Efflux pump mplx,A1 inh
CC(=O)N1N=C(c2cccc(Br)c2)OC12CCCC2,-11,.,1,5,0,0
CN(C)c1ccc(/C=N/NC(=O)c2ccco2)cc1,99*,67,29,3,0,-7
CC1Cc2cc(S(=O)(=O)NCc3ccccc3)ccc2N1C(=O)C1CC1 (centres undefined),-3,150,3,-2,0,0
CCOc1ccc(CC(=O)NNC(=O)/C=C/C(=O)O)cc1,.,2,1,1,0,1
Nc1cc(=O)[nH]c(=O)n1CCCc1ccccc1,.,28,-2,5,0,1
CC(=O)NS(=O)(=O)c1ccc(NC(=O)c2oc3c(Cl)cccc3c2C)cc1,.,-4,3,6,0,0
CN(c1ccccc1)c1ccc(/C=N/N2CCOCC2)cc1,99*,75,2,6,0,-3
COc1ccc(CCC(=O)NCC(c2ccco2)N2CCc3ccccc32)cc1 (centres undefined),87*,1,3,-22,0,0
O=C(CCCO)NNc1c2ccccc2nc2ccccc12,99*,14,1,7,0,0
Cc1c(NC(=O)c2ccc(Cl)s2)c(=O)n(-c2ccccc2)n1C,-4,-14,1,8,3,0
CCn1cnc2c(NCCc3cccnc3)nc(C#N)nc21,-3,-4,71*,4,0,0
C1=C(c2ccco2)N2CCN=C2S1,80*,-1,2,12,0,1
Cc1cc(Cl)ccc1OCC(=O)OCC(=O)c1c(N)n(C)c(=O)n(C)c1=O,1,-5,0,0,0,16*
O=C(CSc1nnc(CNC(=O)c2c(F)cccc2Cl)o1)Nc1ccc2c(c1)OCCO2,99*,247,6,4,0,1
Cc1nc(Nc2ccc(O)cc2)c2c3c(sc2n1)CCCC3,98*,-3,45,0,0,0
Clc1cccc(-c2ccc3ncnc(NCc4cccs4)c3c2)c1,0,198,24,3,0,-1
CC(=O)OC1CC(C)(C)N(OC(=O)c2ccc(N)cc2)C(C)(C)C1,98*,8,-1,6,0,0
COc1ccc(CCNC(=O)CC(c2ccccc2)c2cc(C)ccc2O)cc1OC (centres undefined),14,93,0,3,0,0
O=C(NCc1ccc2c(c1)OCO2)c1ccc(CS(=O)Cc2cccc(Cl)c2)o1 (centres undefined),94*,5,9,3,0,-1
CCNc1cc(=O)n(C)c(=O)n1C,0,-9,-1,-3,0,0
CN(C)CCCN1c2ccccc2Sc2ccc(C(F)(F)F)cc21,98*,14,-1,-15,0,2
CCN(CC)CCCNC(=O)CN1N=C(c2ccc(OC)cc2)CCC1=O,3,7,2,-8,0,0
O=S(=O)(c1ccc(Cl)nc1)N1CCC(Cc2ccccc2)CC1,99*,-9,-1,14,0,-1

# Source: PubChem BioAssay
